The results in this text go back to PubChem BioAssay (EPA / NIEHS).

Activity calls are given as the source filed them. The calls were made as follows: active = hit-call score of the fitted dose curve at least 0.9, where 1 is the maximum; inactive = score below 0.9.

This assay in a line: APR_HepG2_StressKinase_72hr: Apredica 72-hour HepG2 Assay for Stress Kinase (AID 2282921). The conditions noted are these: HepG2 stress kinase (phospho-c-Jun) imaging, actives raise or lower the signal. The protocol: APR_HepG2_72hr is a cell-based, multiplexed-readout assay that uses HepG2, a human liver cell line, with measurements taken at 72 hours after chemical dosing in a 384-well plate.APR_HepG2_StressKinase_72hr is one of 10 assay component(s) measured or calculated from the APR_HepG2_72hr assay. It is designed to make measurements of enzyme activity, a form of enzyme reporter, as detected with fluorescence intensity signals by HCS Fluorescent Imaging technology.Data from the assay component APR_HepG2_StressKinase_72hr was analyzed into 1 assay endpoint. This assay endpoint, APR_HepG2_StressKinase_72hr, was analyzed with bidirectional fitting relative to DMSO as the negative control and baseline of activity. Using a type of enzyme reporter, measures of protein for gain or loss-of-signal activity can be used to understand the signaling at the pathway-level as they relate to the gene . Furthermore, this assay endpoint can be referred to as a primary readout, because this assay has produced multiple assay endpoints where this one serves a signaling function. To generalize the intended target to other relatable targets, this assay endpoint is annotated to the cell cycle intended target family, where the subfamily is stress response.
Cells were treated with dimethyl sulfoxide (DMSO) as a solvent control at a final concentration of 0.5% v/v or with compounds in DMSO with a resulting final DMSO concentration of 0.5% v/v. Compound treatment was done at concentrations of 0.39, 0.78, 1.56, 3.12, 6.24, 12.5, 25, 50, 100, and 200 uM in duplicate on each plate. Cells were treated with compounds for 1, 24, or 72 hr. Carbonyl […] m-chloro-phenylhydrazone (CCCP) and taxol were used as positive controls for mitochondrial function and cytoskeletal stability, respectively; DMSO served as the negative control for this experiment. Cells were fixed by the direct addition of 50 uL formaldehyde in Hank's Balanced Salt Solution (HBSS) to a final concentration of 3.7%. After incubation in the fixation medium for 30 min at room temperature (293-298 K), cells were rinsed twice with HBSS and treated with cell permeabilization buffer (16 uL of 0.5% Triton X-100) for 10 min at room temperature (293-298 K) before labeling. For mitochondrial membrane potential and mitochondrial measurements, pre-fixed cells were incubated with 50 uL of MitoTracker Red CMXRos (Invitrogen) at a concentration of 250 nM for 30 min before fixation. In the remaining cases, post-fixed cells were labeled by incubation with a multiplexed mixture of primary antibodies in HBSS for 60 min at room temperature (293-298 K) to detect immunoreactivity of c-Jun (1:500), phospho-histone H3 (1:100), phospho-histone H2A.x (1:200), p53 (1:400), alpha-tubulin (1:200) and Hoechst 33342 (2 ug/mL). Cells were labeled for multiplexed imaging on two separate plates: a) Hoechst 33342, MitoTracker Red, phospho-histone H3, and alpha-tubulin, and b) Hoechst 33342, phospho-histone H2A.x, and c-Jun. A final rinse with HBSS (50 uL) was performed before analysis. The primary and secondary antibodies for the proteins were phospho-histone H3 (rabbit anti-phospho-histone H3 and FITC-donkey anti-rabbit IgG), phospho-histone H2A.x (mouse anti-phospho-histone H2A.x and FITC-donkey anti-mouse IgG), c-Jun (rabbit anti-phospho-c-Jun and Cy3-donkey anti-rabbit IgG), p53 (sheep anti-p53 and Cy5-donkey anti-sheep IgG), alpha-tubulin (mouse anti-alpha-tubulin and Cy5-donkey anti-mouse IgG). These antibodies are available as the CellCiphr HepG2 assay kit (Millipore).Digital images of each well were captured using a Cellomics ArrayScan VTI (Thermo Scientific Cellomics) (0.8 NA objective, 0.63x optical coupler, and XF-93 filter set) at 20x magnification. The images were acquired using the autofocus feature of the ArrayScan instrument, which entails the following steps. First, the camera focuses on channel 1 (Hoechst 33342), where nuclei are identified. Second, a Z offset of 1 um is used for capturing mitochondria (MitoTracker Red). […]
As to `CCCCCCCCCCCO`, the call was inactive.

In the case of `O=C1c2ccccc2C(=O)N1CCc1noc(-c2ccc(CN3CCCCCC3)s2)n1`, the compound was classed as inactive.

For the compound `CCN(Cc1cccnc1)C(=O)c1cccc(Cl)c1[C@]1(C)C(=O)N(Cc2ccc(OC)cc2OC)c2ccc(Cl)cc21`, the compound was called inactive.

The term AC50 denotes the concentration giving half of the maximal activity seen. Turning to `CCCCCCCCCCCC[N+](C)(C)C`, the AC50 was 100 µM (active).

On to `CCCOC(=O)c1cc(O)c(O)c(O)c1`, for which the outcome was inactive.

For `O=C(OCCCCCCOC(=O)c1ccccc1)c1ccccc1`, the compound was classed as inactive.

Consider `CC/C(=C(/CC)c1ccc(O)cc1)c1ccc(O)cc1`, for which the half-maximal activity concentration (AC50) is 28.7 µM (active).

With `CN1C(=O)CC[C@H]1c1cccnc1`, the compound was classed as inactive.

As for `O=C(Nc1ccc(Cl)cc1)Nc1ccc(Cl)c(Cl)c1`, the concentration at half-maximal activity (AC50) is 7.87 µM (active).

As to `COc1cc(C(=O)NC2CCN(C)CC2)ccc1Nc1ncc2c(n1)N(C1CCCC1)CC(F)(F)C(=O)N2C`, the result was inactive.

As to `NCc1cccc(C2CCN(C(=O)c3ccc(C#Cc4ccccc4F)o3)CC2)c1`, the AC50 was 14.3 µM (active).

Turning to `O=c1[nH]sc2ccccc12`, the AC50 is 50.4 µM (active).

On to `C[C@]12CC[C@@H]3c4ccc(O)cc4CC[C@H]3[C@@H]1CCC2=O`, for which the call was inactive.

As for `Cc1cc(F)ccc1-c1cc(N2CC[C@@H](O)[C@H]2CO)ncc1N(C)C(=O)C(C)(C)c1cc(C(F)(F)F)cc(C(F)(F)F)c1`, the compound was classed as inactive.

`Oc1ccc2ccccc2c1`: the result was inactive.

With `c1ccc2n[nH]nc2c1`, the result was inactive.

For `O=C1CCC(C2CCCCC2)CC1`, the compound was classed as inactive.

For `O=c1c(-c2ccc(O)cc2)coc2cc(O)cc(O)c12`, the compound was called inactive.

Consider `CCO[Si](CCCNC(N)=O)(OCC)OCC`, for which the compound was classed as inactive.

For the compound `CCCC(=O)OCCC(C)C`, the compound was called inactive.

For the compound `O=C(O)Cn1c(=O)n(Cc2ccc(Br)cc2F)c(=O)c2ccc(Cl)cc21`, the call was inactive.

As to `O=c1ccc2ccccc2o1`, the compound was called inactive.

For the compound `CN(C)C(=O)C1(N2CCCCC2)CCN(CC[C@@]2(c3ccc(Cl)c(Cl)c3)CN(C(=O)c3ccccc3)CCO2)CC1`, the compound was classed as inactive.

Turning to `CN(C[C@@H](CC[N+]12CCC(C3CCCCC3)(CC1)CC2)c1ccc(Cl)c(Cl)c1)C(=O)c1cc(C(F)(F)F)cc(C(F)(F)F)c1`, the outcome was inactive.

In the case of `COc1cccc([C@H](O)C2CCN(CCc3ccc(F)cc3)CC2)c1OC`, the call was inactive.

As for `CCN(Cc1cccc(S(=O)(=O)O)c1)c1ccc(C(=C2C=CC(=[N+](CC)Cc3cccc(S(=O)(=O)O)c3)C=C2)c2ccccc2S(=O)(=O)[O-])cc1`, the compound was classed as inactive.

Consider `Cc1occc1C(=O)Nc1ccc(C(=O)N2CCC(F)(F)/C(=C\C(=O)N3CCC(N4CCCCC4)CC3)c3ccccc32)cc1`, for which the call was inactive.

As to `Cc1cn([C@H]2C[C@H](N=[N+]=[N-])[C@@H](CO)O2)c(=O)[nH]c1=O`, the result was inactive.

For `CCCCCCCCCC(=O)O`, the compound was called inactive.

`OC12N=C(c3ccccc3)SC1Cc1cc(Cl)ccc12` (stereo not given): the result was inactive.

Regarding `Cc1cc2c(cc1C(F)(F)F)N(C(=O)Nc1ccc(Oc3cccnc3C)nc1)CC2`, the AC50 was 20.1 µM (active).

As to `Cc1ccc2oc(CN(Cc3ccccc3)C(=O)Nc3c(F)cc(F)cc3F)c(-c3ccc(Cl)cc3)c2c1`, the outcome was inactive.

In the case of `CC(O)CC(C)(C)O` (stereo not given), the call was inactive.

On to `NC(=O)c1nc(-c2cccc(-c3cc(F)ccc3OCC(F)(F)C(F)(F)F)c2)n[nH]1`, for which the AC50 is 93.4 µM (active).

In the case of `O=C=NCCCCCCN=C=O`, the outcome was inactive.

For `CC(C)(c1cc(Br)c(O)c(Br)c1)c1cc(Br)c(O)c(Br)c1`, the result was inactive.

As for `c1ccc(C[n+]2cccc3ccccc32)cc1`, the AC50 is 25.6 µM (active).

Consider `COc1ccc2cc(S(=O)(=O)N[C@H](CC(=O)N[C@H](Cc3ccc(CN4[C@H](C)CCC[C@@H]4C)cc3)C(=O)N(C)C(C)C)c3ccc4c(c3)OCO4)ccc2c1`, for which the AC50 was 13.6 µM (active).

Regarding `CC(=O)N1CCN(c2ccc(OC[C@H]3CO[C@](Cn4ccnc4)(c4ccc(Cl)cc4Cl)O3)cc2)CC1`, the call was inactive.

On to `CC1(C)NC(=O)N(c2ccc([N+](=O)[O-])c(C(F)(F)F)c2)C1=O`, for which the result was inactive.
